Assay results reported in the supplement of paper PMC10849652.
About 7,900 targets were measured; listed, in parts, are those with a hit and a random draw of the rest. About 0.6% of all pairs of compound and target were hits.

compound: COc1cccc2cc(-c3nc([C@H]4CC[C@H](C(=O)O)CC4)n4ncnc(N)c34)[nH]c12; assay: log2 fold change, soluble protein after heating vs DMSO (PISA); higher = thermal stabilisation; K562 cells, 10 uM, 30 min; active = over 0.2 and 3.5 SD of the protein, either way, in both replicates (recomputed)
In short: (§1)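 K562 cells at 2×10^6 cells/mL were treated with 10 μM compound for 30 min. Aliquots were heated for 3 min across 48°C-58°C, pooled, and extracted in PBS with 0.5% NP-40 at 4°C; soluble protein was the supernatant after 21,000xg for 90 min. Soluble protein was quantified by TMTpro 16plex LC-MS/MS with channel sums equalised, and reported as log2 fold change in thermal stability against DMSO controls, with values from duplicates.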

UniProt Q9NZC3, sequence (Q9NZC3 whole entry, looked up): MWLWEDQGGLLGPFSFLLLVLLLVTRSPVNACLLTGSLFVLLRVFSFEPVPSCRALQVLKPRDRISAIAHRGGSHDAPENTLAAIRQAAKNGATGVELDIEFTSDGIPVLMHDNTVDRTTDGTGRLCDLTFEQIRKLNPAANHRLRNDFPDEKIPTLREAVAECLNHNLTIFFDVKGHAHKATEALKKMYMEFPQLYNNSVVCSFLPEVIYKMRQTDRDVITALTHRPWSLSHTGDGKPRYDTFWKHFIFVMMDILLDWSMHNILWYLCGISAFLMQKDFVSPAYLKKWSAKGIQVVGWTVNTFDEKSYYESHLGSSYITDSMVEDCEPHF
UniProt Q9Y613, sequence (Q9Y613 whole entry, looked up): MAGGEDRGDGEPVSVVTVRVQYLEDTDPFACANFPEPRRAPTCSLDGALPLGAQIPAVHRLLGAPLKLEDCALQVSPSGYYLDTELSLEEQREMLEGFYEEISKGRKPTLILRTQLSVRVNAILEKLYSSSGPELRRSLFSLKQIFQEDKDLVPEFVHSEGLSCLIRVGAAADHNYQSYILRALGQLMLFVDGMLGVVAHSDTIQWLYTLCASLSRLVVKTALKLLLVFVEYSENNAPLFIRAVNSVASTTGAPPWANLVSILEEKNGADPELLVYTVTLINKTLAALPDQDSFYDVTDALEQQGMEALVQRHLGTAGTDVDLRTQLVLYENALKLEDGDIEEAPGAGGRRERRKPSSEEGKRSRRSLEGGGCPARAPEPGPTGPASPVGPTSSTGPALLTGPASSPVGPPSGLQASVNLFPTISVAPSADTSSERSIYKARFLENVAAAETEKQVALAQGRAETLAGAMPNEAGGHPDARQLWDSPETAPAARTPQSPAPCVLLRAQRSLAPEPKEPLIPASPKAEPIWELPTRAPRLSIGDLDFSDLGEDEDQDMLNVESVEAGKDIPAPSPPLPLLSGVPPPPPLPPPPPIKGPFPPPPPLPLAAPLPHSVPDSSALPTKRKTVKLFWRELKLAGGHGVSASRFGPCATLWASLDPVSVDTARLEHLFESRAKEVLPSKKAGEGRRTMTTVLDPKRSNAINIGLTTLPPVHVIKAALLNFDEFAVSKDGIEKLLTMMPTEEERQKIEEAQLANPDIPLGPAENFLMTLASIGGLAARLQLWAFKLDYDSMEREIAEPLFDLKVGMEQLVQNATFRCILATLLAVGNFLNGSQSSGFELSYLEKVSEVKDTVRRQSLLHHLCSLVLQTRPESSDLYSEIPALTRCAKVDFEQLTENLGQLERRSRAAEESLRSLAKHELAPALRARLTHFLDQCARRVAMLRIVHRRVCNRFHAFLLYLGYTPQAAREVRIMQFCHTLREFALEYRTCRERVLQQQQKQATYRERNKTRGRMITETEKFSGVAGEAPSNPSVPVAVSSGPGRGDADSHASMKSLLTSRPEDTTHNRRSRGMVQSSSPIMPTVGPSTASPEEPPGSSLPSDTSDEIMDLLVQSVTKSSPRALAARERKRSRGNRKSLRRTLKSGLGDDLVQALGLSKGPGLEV
UniProt Q92522, sequence (Q92522 whole entry, looked up): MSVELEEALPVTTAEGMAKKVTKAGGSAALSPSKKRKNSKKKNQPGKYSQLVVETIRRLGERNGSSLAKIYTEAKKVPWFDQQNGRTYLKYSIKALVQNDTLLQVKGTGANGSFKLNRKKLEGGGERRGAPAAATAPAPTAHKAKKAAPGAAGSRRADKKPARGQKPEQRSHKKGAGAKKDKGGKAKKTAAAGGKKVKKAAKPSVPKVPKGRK
UniProt Q9UJY4, sequence (Q9UJY4 whole entry, looked up): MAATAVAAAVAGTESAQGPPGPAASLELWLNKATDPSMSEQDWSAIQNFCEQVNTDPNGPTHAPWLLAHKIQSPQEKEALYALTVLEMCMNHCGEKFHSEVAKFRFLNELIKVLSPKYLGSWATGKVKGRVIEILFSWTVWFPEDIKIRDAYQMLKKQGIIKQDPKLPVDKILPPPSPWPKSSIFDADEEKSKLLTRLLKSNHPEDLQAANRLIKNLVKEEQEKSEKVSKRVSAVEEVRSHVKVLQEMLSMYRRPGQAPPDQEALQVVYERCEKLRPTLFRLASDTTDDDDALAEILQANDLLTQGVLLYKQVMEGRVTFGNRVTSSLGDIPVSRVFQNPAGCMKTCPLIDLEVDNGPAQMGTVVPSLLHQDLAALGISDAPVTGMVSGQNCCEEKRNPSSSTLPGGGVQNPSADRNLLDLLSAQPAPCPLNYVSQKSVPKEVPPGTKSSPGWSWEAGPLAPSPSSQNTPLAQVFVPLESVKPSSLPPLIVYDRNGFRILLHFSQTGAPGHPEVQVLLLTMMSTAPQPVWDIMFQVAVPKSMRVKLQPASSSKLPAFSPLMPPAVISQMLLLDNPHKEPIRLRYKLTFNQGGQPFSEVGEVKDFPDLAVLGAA
UniProt Q6P3S6, sequence (Q6P3S6 whole entry, looked up): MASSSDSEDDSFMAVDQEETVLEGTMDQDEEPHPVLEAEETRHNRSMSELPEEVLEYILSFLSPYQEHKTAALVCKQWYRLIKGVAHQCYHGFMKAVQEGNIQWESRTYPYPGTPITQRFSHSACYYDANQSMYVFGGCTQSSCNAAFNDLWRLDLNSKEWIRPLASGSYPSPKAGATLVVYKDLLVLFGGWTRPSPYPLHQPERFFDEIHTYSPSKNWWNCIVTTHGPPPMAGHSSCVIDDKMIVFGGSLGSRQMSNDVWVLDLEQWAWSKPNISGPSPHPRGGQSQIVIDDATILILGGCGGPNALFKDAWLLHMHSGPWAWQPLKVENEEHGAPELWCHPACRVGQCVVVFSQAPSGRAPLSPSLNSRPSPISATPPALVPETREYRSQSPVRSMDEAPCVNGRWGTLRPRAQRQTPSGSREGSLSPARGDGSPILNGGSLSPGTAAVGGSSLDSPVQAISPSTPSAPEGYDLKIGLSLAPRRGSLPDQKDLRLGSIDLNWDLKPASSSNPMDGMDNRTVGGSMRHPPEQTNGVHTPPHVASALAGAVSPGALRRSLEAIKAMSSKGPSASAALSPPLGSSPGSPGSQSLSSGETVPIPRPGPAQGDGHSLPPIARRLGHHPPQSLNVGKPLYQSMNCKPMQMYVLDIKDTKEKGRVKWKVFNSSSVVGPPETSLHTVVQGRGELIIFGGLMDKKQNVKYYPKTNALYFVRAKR
UniProt Q9BUJ2, sequence (Q9BUJ2 whole entry, looked up): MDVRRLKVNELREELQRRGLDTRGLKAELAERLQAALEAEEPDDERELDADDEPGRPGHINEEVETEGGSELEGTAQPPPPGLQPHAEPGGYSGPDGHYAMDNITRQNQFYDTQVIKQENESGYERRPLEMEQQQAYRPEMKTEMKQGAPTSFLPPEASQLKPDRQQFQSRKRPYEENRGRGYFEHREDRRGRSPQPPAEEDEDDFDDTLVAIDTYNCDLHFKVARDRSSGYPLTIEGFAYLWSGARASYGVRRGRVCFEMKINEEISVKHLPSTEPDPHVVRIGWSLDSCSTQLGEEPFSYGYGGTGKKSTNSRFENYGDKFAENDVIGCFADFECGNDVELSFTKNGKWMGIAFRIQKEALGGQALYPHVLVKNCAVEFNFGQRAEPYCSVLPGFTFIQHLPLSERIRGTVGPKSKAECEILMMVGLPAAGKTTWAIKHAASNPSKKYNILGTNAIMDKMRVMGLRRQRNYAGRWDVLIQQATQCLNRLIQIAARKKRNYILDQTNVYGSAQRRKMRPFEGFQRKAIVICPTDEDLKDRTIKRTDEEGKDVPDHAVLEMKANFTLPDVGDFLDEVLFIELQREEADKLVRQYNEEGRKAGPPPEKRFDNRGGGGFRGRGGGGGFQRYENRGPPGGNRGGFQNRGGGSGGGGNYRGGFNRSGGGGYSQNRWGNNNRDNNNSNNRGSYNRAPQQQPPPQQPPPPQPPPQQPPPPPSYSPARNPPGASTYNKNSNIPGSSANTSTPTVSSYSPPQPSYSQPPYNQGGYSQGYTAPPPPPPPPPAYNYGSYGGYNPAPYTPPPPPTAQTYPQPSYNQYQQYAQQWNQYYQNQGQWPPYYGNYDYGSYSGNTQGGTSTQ
UniProt Q9H0R4, sequence (Q9H0R4 whole entry, looked up): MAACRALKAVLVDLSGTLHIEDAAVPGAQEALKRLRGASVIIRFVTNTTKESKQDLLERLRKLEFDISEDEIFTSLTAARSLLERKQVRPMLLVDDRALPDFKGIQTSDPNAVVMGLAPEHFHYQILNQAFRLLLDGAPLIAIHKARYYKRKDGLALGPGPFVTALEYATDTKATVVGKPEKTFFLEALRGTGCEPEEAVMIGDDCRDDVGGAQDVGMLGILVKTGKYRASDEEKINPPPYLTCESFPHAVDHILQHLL
UniProt P63218, sequence (P63218 whole entry, looked up): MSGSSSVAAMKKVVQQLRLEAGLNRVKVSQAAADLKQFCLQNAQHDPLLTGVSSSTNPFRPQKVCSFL
UniProt P85037, sequence (P85037 whole entry, looked up): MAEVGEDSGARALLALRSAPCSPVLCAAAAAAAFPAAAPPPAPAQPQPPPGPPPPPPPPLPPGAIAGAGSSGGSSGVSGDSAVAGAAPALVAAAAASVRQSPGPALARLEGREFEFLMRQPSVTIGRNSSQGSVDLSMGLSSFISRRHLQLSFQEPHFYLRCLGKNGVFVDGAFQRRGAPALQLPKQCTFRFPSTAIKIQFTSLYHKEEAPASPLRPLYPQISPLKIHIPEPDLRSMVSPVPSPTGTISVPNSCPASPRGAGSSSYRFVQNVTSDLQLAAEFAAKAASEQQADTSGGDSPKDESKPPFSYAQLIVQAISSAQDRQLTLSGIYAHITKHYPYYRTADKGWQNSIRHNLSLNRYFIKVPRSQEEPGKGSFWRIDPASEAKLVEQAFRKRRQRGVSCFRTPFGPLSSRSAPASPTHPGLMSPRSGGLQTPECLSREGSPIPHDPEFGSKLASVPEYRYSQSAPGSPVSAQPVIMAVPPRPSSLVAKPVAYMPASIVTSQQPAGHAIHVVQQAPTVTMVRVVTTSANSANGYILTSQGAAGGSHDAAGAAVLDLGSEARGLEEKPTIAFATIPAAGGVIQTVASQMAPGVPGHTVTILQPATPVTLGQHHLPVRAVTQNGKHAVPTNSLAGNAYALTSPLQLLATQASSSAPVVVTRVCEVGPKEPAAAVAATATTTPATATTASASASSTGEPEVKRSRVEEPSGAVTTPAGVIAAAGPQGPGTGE

log2 fold change, inactive:
HTATIP2 isoform 3 (UniProt Q9BUP3) 0.054
GNG5 (UniProt P63218) 0.079
HDAC6 (UniProt Q9UBN7) -0.027
HNRNPUL1 (UniProt Q9BUJ2) 0.009
FHOD1 (UniProt Q9Y613) -0.253
H1FX (UniProt Q92522) -0.24
FOXK1 (UniProt P85037) 0.774
GDE1 (UniProt Q9NZC3) 0.01
GGA2 (UniProt Q9UJY4) 0.112
HDHD2 (UniProt Q9H0R4) 0.085
IFITM3 (UniProt Q01628) 0.089
FBXO42 (UniProt Q6P3S6) 0.07
GNPAT (UniProt O15228) 0
HNRNPK isoform 2 (UniProt P61978) 0.049
GATD1 (UniProt Q8NB37) 0.052
GCC2 (UniProt Q8IWJ2) -0.11

compound: CS(=O)(=O)CCNCc1ccc(-c2ccc3ncnc(Nc4ccc(OCc5cccc(F)c5)c(Cl)c4)c3c2)o1 [lapatinib]; assay: as above
In short: as §1

log2 fold change, inactive:
IGF2BP2 (UniProt Q9Y6M1) 0.046
GBA2 (UniProt Q9HCG7) 0.011
HADHA (UniProt P40939) 0.148
GCSH (UniProt P23434) -0.028
HEATR5B (UniProt Q9P2D3) 0.018
GBF1 (UniProt Q92538) -0.036
GOLPH3 (UniProt Q9H4A6) -0.055
GYS1 (UniProt P13807) 0.013
GNS (UniProt P15586) -0.024
FIS1 (UniProt Q9Y3D6) 0.008
HMGB3 (UniProt O15347) 0.062
HHEX (UniProt Q03014) -0.004
GSR (UniProt P00390) -0.057
GLUD2 (UniProt P49448) 0.191
FBL (UniProt P22087) 0.11
FCHO1 (UniProt O14526) -0.105
HTATIP2 isoform 3 (UniProt Q9BUP3) -0.015
GNG5 (UniProt P63218) -0.006
HDAC6 (UniProt Q9UBN7) 0.016
HNRNPUL1 (UniProt Q9BUJ2) 0.031
FHOD1 (UniProt Q9Y613) 0.014
H1FX (UniProt Q92522) 0.133
FOXK1 (UniProt P85037) 0.085
GDE1 (UniProt Q9NZC3) -0.011
GGA2 (UniProt Q9UJY4) -0.027
HDHD2 (UniProt Q9H0R4) -0.03
IFITM3 (UniProt Q01628) 0.004
FBXO42 (UniProt Q6P3S6) 0.063
GNPAT (UniProt O15228) 0.061
HNRNPK isoform 2 (UniProt P61978) -0.016
GATD1 (UniProt Q8NB37) -0.064
GCC2 (UniProt Q8IWJ2) 0.056
